Assay [1] has as its target RAF proto-oncogene serine/threonine-protein kinase (Homo sapiens) (UniProt P04049). As to conditions: at 1 µM.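 Further: values are the mean percent inhibition of CRAF.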
Assay [2] has as its target T1, Interleukin-1 receptor-associated kinase 4 (Homo sapiens) (UniProt Q9NWZ3).
T1 sequence (whole entry): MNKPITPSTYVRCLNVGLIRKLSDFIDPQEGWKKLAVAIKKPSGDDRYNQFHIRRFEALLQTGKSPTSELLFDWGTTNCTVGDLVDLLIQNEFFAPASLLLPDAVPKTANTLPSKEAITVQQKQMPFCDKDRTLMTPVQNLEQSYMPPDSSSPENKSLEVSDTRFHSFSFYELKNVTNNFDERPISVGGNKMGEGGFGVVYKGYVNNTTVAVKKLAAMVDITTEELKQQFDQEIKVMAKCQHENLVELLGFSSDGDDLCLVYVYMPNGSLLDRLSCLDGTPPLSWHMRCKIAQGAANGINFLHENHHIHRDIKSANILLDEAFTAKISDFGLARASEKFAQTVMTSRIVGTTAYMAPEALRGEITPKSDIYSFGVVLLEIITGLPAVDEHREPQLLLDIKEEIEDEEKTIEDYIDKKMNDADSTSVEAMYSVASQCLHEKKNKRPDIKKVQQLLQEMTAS
To be noted: at 0.1 µM.

Assay [3] has as its target T1, Interleukin-1 receptor-associated kinase 4 (Homo sapiens). To be noted: at 1 µM.
The target of assay [4] is Leucine-rich repeat serine/threonine-protein kinase 2 (Homo sapiens) (UniProt Q5S007). To be noted: at 0.1 µM.
The target is the same in assay [5]. As to conditions: at 1 µM.
For assay [6], the system named is Leucine-rich repeat serine/threonine-protein kinase 2 (Homo sapiens), Q5S007 [G2019S]. To be noted: at 0.1 µM.
The test system is the same in assay [7]. As to conditions: at 1 µM.

The term inhibition denotes the relative decrease from the control value, in per cent.

RAF proto-oncogene serine/threonine-protein kinase (Homo sapiens), sequence (P04049 whole entry): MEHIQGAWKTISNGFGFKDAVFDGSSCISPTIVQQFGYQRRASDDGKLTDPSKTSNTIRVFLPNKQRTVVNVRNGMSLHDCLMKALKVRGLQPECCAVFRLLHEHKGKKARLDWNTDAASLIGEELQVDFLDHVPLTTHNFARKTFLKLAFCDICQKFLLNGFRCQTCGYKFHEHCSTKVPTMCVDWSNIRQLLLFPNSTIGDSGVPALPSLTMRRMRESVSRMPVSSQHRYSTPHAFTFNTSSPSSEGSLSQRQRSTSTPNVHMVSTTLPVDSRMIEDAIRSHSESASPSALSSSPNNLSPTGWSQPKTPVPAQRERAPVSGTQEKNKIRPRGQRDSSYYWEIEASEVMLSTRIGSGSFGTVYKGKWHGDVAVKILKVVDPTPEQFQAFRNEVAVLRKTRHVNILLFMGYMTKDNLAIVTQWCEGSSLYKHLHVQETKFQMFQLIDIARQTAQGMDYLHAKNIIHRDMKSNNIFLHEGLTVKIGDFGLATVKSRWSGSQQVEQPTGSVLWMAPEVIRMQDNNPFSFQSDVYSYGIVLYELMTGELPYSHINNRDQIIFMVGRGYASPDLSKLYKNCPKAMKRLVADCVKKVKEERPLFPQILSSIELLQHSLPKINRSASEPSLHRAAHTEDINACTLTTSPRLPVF
Leucine-rich repeat serine/threonine-protein kinase 2 (Homo sapiens), Q5S007 [G2019S], sequence (Q5S007 whole entry G2019S): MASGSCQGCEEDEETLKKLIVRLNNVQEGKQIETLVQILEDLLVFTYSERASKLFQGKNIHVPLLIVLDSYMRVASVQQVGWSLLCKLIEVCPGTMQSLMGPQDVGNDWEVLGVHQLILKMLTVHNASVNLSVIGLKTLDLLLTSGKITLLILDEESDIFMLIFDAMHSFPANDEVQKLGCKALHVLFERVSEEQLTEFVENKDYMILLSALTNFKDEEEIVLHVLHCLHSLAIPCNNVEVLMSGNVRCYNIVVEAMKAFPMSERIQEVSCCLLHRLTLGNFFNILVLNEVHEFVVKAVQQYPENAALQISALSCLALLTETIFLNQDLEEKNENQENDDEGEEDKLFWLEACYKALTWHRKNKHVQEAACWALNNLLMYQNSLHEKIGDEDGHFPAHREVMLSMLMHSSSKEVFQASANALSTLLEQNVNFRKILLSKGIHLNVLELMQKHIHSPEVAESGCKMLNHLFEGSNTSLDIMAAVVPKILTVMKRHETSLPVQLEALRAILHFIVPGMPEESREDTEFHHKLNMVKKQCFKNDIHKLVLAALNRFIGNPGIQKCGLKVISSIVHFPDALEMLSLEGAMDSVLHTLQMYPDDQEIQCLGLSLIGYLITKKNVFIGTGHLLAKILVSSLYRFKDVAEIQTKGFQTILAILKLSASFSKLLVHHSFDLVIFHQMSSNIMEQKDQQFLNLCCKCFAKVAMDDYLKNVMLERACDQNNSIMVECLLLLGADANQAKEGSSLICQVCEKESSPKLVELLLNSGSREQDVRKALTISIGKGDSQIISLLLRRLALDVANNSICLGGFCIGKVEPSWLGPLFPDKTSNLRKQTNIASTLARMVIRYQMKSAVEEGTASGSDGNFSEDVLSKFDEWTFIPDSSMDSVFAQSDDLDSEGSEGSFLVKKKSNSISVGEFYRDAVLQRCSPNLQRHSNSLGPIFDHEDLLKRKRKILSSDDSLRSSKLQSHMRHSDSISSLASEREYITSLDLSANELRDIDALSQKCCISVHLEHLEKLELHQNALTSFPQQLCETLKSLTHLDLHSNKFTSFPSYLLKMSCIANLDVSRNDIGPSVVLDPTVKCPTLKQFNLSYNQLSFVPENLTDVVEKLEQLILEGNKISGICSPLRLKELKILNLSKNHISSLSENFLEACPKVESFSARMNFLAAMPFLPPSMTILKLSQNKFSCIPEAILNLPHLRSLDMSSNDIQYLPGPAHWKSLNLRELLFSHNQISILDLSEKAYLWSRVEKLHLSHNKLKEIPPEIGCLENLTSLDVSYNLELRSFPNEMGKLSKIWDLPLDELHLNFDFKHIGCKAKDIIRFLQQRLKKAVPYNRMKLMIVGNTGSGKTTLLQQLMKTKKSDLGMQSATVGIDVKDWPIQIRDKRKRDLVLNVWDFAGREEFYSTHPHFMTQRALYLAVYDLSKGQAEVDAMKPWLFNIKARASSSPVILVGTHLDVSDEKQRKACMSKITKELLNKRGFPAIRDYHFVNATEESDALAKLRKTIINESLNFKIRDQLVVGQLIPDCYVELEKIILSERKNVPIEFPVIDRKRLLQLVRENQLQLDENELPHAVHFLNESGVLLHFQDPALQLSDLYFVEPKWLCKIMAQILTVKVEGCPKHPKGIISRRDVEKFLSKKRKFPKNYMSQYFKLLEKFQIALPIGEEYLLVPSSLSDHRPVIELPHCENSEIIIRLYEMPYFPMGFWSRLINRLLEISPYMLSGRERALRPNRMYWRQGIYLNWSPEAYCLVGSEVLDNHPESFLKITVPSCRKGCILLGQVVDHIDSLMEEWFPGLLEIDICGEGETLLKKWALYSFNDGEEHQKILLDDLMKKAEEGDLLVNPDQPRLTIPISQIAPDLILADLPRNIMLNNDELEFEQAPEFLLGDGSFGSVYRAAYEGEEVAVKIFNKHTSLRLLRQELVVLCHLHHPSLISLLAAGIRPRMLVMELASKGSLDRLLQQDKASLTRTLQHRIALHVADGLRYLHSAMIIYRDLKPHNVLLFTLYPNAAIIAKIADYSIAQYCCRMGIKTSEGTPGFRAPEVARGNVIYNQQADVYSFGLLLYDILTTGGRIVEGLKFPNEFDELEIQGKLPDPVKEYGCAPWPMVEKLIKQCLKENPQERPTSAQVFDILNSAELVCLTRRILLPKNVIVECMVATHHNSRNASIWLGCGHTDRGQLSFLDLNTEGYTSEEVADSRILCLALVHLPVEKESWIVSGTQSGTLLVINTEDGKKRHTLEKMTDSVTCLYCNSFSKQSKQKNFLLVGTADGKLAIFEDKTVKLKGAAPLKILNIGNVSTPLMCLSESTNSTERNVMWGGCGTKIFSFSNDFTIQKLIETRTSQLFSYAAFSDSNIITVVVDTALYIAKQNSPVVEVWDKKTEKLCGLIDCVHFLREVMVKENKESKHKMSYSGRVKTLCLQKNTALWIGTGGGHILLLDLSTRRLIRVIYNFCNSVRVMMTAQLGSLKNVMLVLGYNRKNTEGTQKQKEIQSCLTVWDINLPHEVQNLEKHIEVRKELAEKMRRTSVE
Leucine-rich repeat serine/threonine-protein kinase 2 (Homo sapiens), sequence (Q5S007 whole entry): as the sequence (Q5S007 whole entry G2019S) above, with S2019G counted along it

Regarding `CC1=C(C(=O)Nc2ccc3[nH]ncc3c2)C(c2ccc(Cl)c(Cl)c2)CC(=O)N1` (stereo unspecified), the inhibition in assay [1] was 2.44%; in assay [2], -3.53%; in assay [3], 0.93%; in assay [4] it was 2.44%; in assay [5], 4.77%; in assay [6], 0.95%. In assay [7], the inhibition worked out at 8.99%.
`COc1ccc2cc(-c3c(-c4ccncc4)nc(-c4ccc([S+](C)[O-])cc4)n3C)ccc2c1` (stereo unspecified): the inhibition was found to be 9.73% in assay [1]; 3.57% in assay [2]; 1.12% in assay [3]; 2.6% in assay [4]; 4.23% in assay [5]; 3.37% in assay [6]. Moreover, the inhibition in assay [7] came to 5.02%.
`O=C(Nc1n[nH]c2nc(-c3ccco3)c(Br)cc12)C1CC1`: the inhibition in assay [1] came out at 2.37%; in assay [2], 5.57%; in assay [3], 1.08%; in assay [4] it was 2.41%; in assay [5], 2.93%; in assay [6], 2.74%. In addition, the inhibition in assay [7] turned out to be 6.98%.
On to `CS(=O)(=O)CCNCc1nc(-c2ccc3ncnc(Nc4ccc(F)c(Cl)c4)c3c2)cs1`, for which the inhibition in assay [1] was -0.82%; in assay [2] it was 0.41%; in assay [3], 1.35%; in assay [4] it was 2.13%; in assay [5] it was 5.82%; in assay [6], 1.31%. Besides, the inhibition in assay [7] was 2.37%.
As for `Nc1nc(-c2ccccn2)c(-c2ccc3ncccc3n2)s1`, the inhibition was 2.42% in assay [1]; -3.29% in assay [2]; 1.27% in assay [3]; 2.15% in assay [4]; 4.38% in assay [5]; 1.86% in assay [6]. Moreover, the inhibition in assay [7] came out at 5.88%.
Consider `Cc1nnc(-c2ccc(C)c(-c3ccc(C(=O)Nc4cccc(C#N)c4)cc3)c2)o1`, for which the inhibition in assay [1] is -9.42%; in assay [2], 4.13%; in assay [3], 0.84%; in assay [4], 0.06%; in assay [5], 0.83%; in assay [6], 2.49%. Moreover, the inhibition in assay [7] was 7.62%.
Consider `COc1ccc(-c2ccncc2)cc1C(N)=O`, for which the inhibition in assay [1] is -2.86%; in assay [2], 1.8%; in assay [3], 2.34%; in assay [4], 2.67%; in assay [5] it was 5.73%; in assay [6], 4.45%. In addition, the inhibition in assay [7] stood at 9.13%.
Turning to `COc1ccc(-c2coc3ncnc(N)c23)cc1`, the inhibition in assay [1] came to 4.1%; in assay [2], 0.41%; in assay [3], 1.48%; in assay [4], 3.62%; in assay [5] it was 6.4%; in assay [6] it was 4.35%. For the same molecule, the inhibition in assay [7] turned out to be 7.19%.
As for `CCn1c(-c2nonc2N)nc2ccncc21`, the inhibition in assay [1] is 14%; in assay [2], 2.09%; in assay [3], 0.65%; in assay [4], 1.49%; in assay [5] it was 2.85%; in assay [6], 1.49%. For the same molecule, in assay [7], the inhibition was found to be 6.2%.
For the molecule `NS(=O)(=O)c1cccc(-c2ccc3c(NC(=O)C4CC4)n[nH]c3c2)c1`, the inhibition in assay [1] was -2.5%; in assay [2], 1.83%; in assay [3], -0.64%; in assay [4], -2.61%; in assay [5], 1.25%; in assay [6], 1.47%. Moreover, the inhibition in assay [7] amounted to 1.75%.
Regarding `COc1cc(C)c(NC(=O)CN(C)C)cc1Nc1nc(Nc2cccc(F)c2C(N)=O)c2cc[nH]c2n1`, the inhibition was -0.14% in assay [1]; -2.25% in assay [2]; 2% in assay [3]; 91.2% in assay [4]; 90.2% in assay [5]; 83.5% in assay [6]. Further, the inhibition in assay [7] was found to be 88.7%.
Consider `CC1=C(C(=O)Nc2ccc3[nH]ncc3c2)C(c2ccc3ccccc3c2)CC(=O)N1` (stereo unspecified), for which the inhibition in assay [1] stood at 1.65%; in assay [2] it was 3.06%; in assay [3] it was 0.83%; in assay [4] it was 4.73%; in assay [5], 10.1%; in assay [6], 6.31%. Also, the inhibition in assay [7] is 25%.
`CC(C)=Cc1cccc2c1/C(=N/Nc1ccc(S(N)(=O)=O)cc1)C(=O)N2`: the inhibition in assay [1] was -1.14%; in assay [2], -0.76%; in assay [3] it was 0.79%; in assay [4] it was 14.9%; in assay [5], 65.4%; in assay [6] it was 17.7%. Moreover, in assay [7], the inhibition turned out to be 60.9%.
With `CS(=O)(=O)Nc1ccc(N/C=C2\C(=O)Nc3ccccc32)cc1`, the inhibition in assay [1] is -2.68%; in assay [2], -0.49%; in assay [3] it was -0.15%; in assay [4], 1.31%; in assay [5], 18.1%; in assay [6] it was 5.01%. In addition, the inhibition in assay [7] came to 31.3%.
For `Cc1cc(O)cc(C)c1/C=C/c1cncc(-c2nn[nH]n2)c1`, the inhibition in assay [1] was 60.8%; in assay [2] it was 1.46%; in assay [3] it was 2.18%; in assay [4], 1.54%; in assay [5], 10.4%; in assay [6], 6.18%. Also, the inhibition in assay [7] is 35.4%.
Take `COc1cc2ncn(-c3cc(O[C@H](C)c4ccccc4Cl)c(C(N)=O)s3)c2cc1OC`: the inhibition in assay [1] is 2.16%; in assay [2], -1.67%; in assay [3], 3.82%; in assay [4], 5.85%; in assay [5], 21.6%; in assay [6] it was 12.1%. In assay [7], the inhibition was determined as 51.9%.
For `COc1cc2c(cc1Nc1nc(N3CCc4ccccc43)c3cc[nH]c3n1)N(C(=O)CN(C)C)CC2`, the inhibition in assay [1] is -4.34%; in assay [2] it was -0.95%; in assay [3] it was 0.98%; in assay [4], 17.6%; in assay [5], 19.3%; in assay [6], 18.2%. For the same molecule, in assay [7], the inhibition is 57.1%.
With `CCn1c(-c2nonc2N)nc2cncc(C(=O)N3CCNCC3)c21`, the inhibition is -2.31% in assay [1]; 2.74% in assay [2]; 3.54% in assay [3]; 1.69% in assay [4]; 0.35% in assay [5]; 3.72% in assay [6]. For the same molecule, in assay [7], the inhibition was found to be 7.17%.
As to `CN(C)c1cc2c(Nc3ccc4nc(Cc5ccccc5)[nH]c4c3)ncnc2cn1`, the inhibition in assay [1] was -7.27%; in assay [2] it was 2.36%; in assay [3], 1.94%; in assay [4], 5.94%; in assay [5], 7.11%; in assay [6] it was 5.3%. In assay [7], the inhibition came out at 13.7%.
`COc1ccc(-c2nn3ncccc3c2-c2ccnc(Nc3ccc(Cl)c(C(F)(F)F)c3)n2)cc1`: the inhibition in assay [1] is -8.01%; in assay [2], 2.17%; in assay [3], 0.42%; in assay [4], 0.37%; in assay [5], 1.12%; in assay [6] it was 2.99%. Besides, the inhibition in assay [7] is 3.98%.
In the case of `CCN1CCC(CC(=O)Nc2n[nH]c3nc(-c4cccs4)c(Br)cc23)CC1`, the inhibition in assay [1] is 1.23%; in assay [2], -3.96%; in assay [3], -0.76%; in assay [4] it was -0.41%; in assay [5], 2.42%; in assay [6], 0.89%. Also, the inhibition in assay [7] is 2.44%.
For `O=C1Nc2ccc(C(=O)c3ccco3)cc2C1=Cc1cc(Cl)c(O)c(Cl)c1`, the inhibition worked out at 48.6% in assay [1]; 3.84% in assay [2]; 5.2% in assay [3]; 22.8% in assay [4]; 24% in assay [5]; 61.1% in assay [6]. For the same molecule, the inhibition in assay [7] came out at 63.9%.
In the case of `CCn1c(-c2nonc2N)nc2cncc(C(=O)N3CC[C@H](N)C3)c21`, the inhibition is 3.85% in assay [1]; 2.88% in assay [2]; 2.25% in assay [3]; 4.57% in assay [4]; 14.5% in assay [5]; 7.16% in assay [6]. For the same molecule, the inhibition in assay [7] was found to be 29.5%.
Turning to `Nc1nc(-c2ccc3c(c2)C(=Cc2cc(Br)c(O)c(Br)c2)C(=O)N3)cs1`, the inhibition is 26.7% in assay [1]; 3.08% in assay [2]; -0.15% in assay [3]; 0.74% in assay [4]; 14.2% in assay [5]; 10.3% in assay [6]. The inhibition in assay [7] was determined as 43.5%.
As for `[O-][S+]1CCN(Cc2ccc(-c3ccc4ncnc(Nc5ccc(OCc6ccccc6)c(F)c5)c4c3)o2)CC1`, the inhibition was -3.42% in assay [1]; 3.06% in assay [2]; 1.06% in assay [3]; 2.89% in assay [4]; 2.77% in assay [5]; 2.32% in assay [6]. Further, the inhibition in assay [7] is 8.38%.
Take `O=C1NC(=O)C(N2CCc3ccccc32)=C1c1ccc(Cl)cc1`: the inhibition was determined as 0.17% in assay [1]; 3.05% in assay [2]; 1.81% in assay [3]; 3.88% in assay [4]; 8.75% in assay [5]; 4.99% in assay [6]. The inhibition in assay [7] was 10.7%.
For `CCn1c(-c2nonc2N)nc2c(C#CC(C)(C)O)nc(CN3CCCC3)cc21`, the inhibition in assay [1] is -7.96%; in assay [2], 3.31%; in assay [3], -0.93%; in assay [4] it was -0.1%; in assay [5], 1.92%; in assay [6], 0.81%. The inhibition in assay [7] turned out to be 3.54%.
As to `NC(=O)c1cccc(Nc2nccc(Nc3cccc4[nH]ncc34)n2)c1`, the inhibition in assay [1] was -3.49%; in assay [2] it was -3.26%; in assay [3], 3.19%; in assay [4], 0.85%; in assay [5] it was 8.7%; in assay [6], 4.42%. For the same molecule, the inhibition in assay [7] turned out to be 30.9%.
For the molecule `COc1cc2ncn(-c3cc(O[C@@H](C)c4ccccc4Cl)c(C(N)=O)s3)c2cc1OC`, the inhibition was found to be 4.09% in assay [1]; 1.23% in assay [2]; 2.08% in assay [3]; 10.9% in assay [4]; 50% in assay [5]; 24% in assay [6]. For the same molecule, the inhibition in assay [7] is 64%.
Consider `CCn1c(-c2nonc2N)nc2cnc(Oc3cccc(NC(=O)c4ccc(OCCN5CCOCC5)cc4)c3)cc21`, for which the inhibition stood at 6.03% in assay [1]; 3.17% in assay [2]; 1.66% in assay [3]; 0.83% in assay [4]; 9.41% in assay [5]; 4.44% in assay [6]. Moreover, in assay [7], the inhibition was found to be 29.3%.
As to `N#Cc1c(NC(=O)c2cccc3ccccc23)sc2c1CCCC2`, the inhibition stood at 3.48% in assay [1]; 2.64% in assay [2]; 1.05% in assay [3]; 1.35% in assay [4]; 2.73% in assay [5]; 1.99% in assay [6]. For the same molecule, the inhibition in assay [7] is 3.65%.
On to `CN1CCC(C(=O)Nc2n[nH]c3nnc(-c4ccccc4)cc23)CC1`, for which the inhibition worked out at 8.96% in assay [1]; 1.96% in assay [2]; 2.54% in assay [3]; 1.09% in assay [4]; 3.72% in assay [5]; 3.14% in assay [6]. Also, the inhibition in assay [7] came to 6.96%.
For the molecule `CC(=O)Nc1cccc(C#Cc2cncnc2Nc2ccc(OCc3cccc(F)c3)c(Cl)c2)n1`, the inhibition in assay [1] is -2.95%; in assay [2] it was -0.61%; in assay [3], -0.89%; in assay [4] it was 3.07%; in assay [5], 4.78%; in assay [6], 2.03%. Also, the inhibition in assay [7] came out at 5%.

These data come from ChEMBL document CHEMBL1961873, “Compounds: GSK PKIS; Assays: Nanosyn kinase panel” (2012).
